Screens from PubChem.
Compounds with a hit are over-represented: about 27% of the library has one in this group of screens.
sEH inhibitor – blocks human soluble epoxide hydrolase activity; P34913; inhibition, % at 2 µM; recombinant human sEH enzymatic activity assay; hit rate 0.34% among 91,000; in the data active means inhibition above about 80%
Target sequence (P34913 whole entry, looked up): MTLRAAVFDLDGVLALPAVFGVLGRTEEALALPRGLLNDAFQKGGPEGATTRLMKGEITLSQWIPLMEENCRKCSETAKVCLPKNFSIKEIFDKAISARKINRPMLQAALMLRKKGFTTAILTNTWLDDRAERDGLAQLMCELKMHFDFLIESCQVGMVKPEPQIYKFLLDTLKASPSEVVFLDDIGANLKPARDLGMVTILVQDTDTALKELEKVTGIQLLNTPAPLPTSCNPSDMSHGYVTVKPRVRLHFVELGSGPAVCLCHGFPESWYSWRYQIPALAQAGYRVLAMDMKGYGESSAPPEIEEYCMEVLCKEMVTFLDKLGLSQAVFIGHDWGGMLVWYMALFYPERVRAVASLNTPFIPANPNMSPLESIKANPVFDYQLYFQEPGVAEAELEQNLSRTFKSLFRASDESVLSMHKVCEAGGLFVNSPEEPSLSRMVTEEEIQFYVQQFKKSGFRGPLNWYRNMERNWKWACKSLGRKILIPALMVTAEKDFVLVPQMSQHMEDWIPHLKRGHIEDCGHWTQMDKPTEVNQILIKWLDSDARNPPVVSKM
CYP2C19 inhib – blocks human cytochrome P450 2C19. P33261. CYP2C19 Supersomes, luciferin-H EGE luminescence, 30 min. inhibition, % at 5 µM. hit rate 21% among 96,000. AID 778;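 active means CYP2C19 inhibition above a set limit at 5 µM in the primary screen, cut at about 50% in these data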
sEH act – increases human soluble epoxide hydrolase activity; hit rate 0.04% among 91,000; purified human sEH enzymatic activity, activator screen; P34913; activation, % at 2 µM; in the data active means activation above about 37%
CYP2C9 activ – activators of human CYP2C9. activation factor at 5 µM. recombinant CYP2C9, luciferin-H conversion, luminescence; hits give high values; factor 1 = untreated enzyme, 0 = blocked. AID 1024. hit rate 1.4% among 96,000;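 active means activation factor of 2 or more for CYP2C9 at a 5 µM dose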
CYP2C9 inh – blocks human cytochrome P450 2C9. P11712. CYP2C9 Supersomes, luciferin-H conversion, luminescence. inhibition, % at 5 µM. hit rate 20% among 96,000;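 active means blocking of liver enzyme CYP2C9 beyond about 50% at 5 µM, limit read from the data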
CYP2C19 act – activators of human cytochrome P450 2C19 | recombinant CYP2C19, luciferin-H EGE luminescence; hits give high values; 0 = fully inhibited enzyme, 1 = untreated enzyme | activation factor at 5 µM | 96,000 tested, under 10 active | AID 1025;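 active means activation factor of at least 2 at 5 µM in the primary screen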
Each line names hits and unclear results; the compound was inactive in the other large screens.

O=C(CCNS(=O)(=O)c1ccc(Br)s1)N1CCN(c2ccccc2)CC1	none
C=CCSc1nc2sc(-c3ccccc3)cc2c(=O)n1N	CYP2C9 inh 50.5
COC(=O)C1CN(S(=O)(=O)c2ccc(C)cc2)CCN1S(=O)(=O)c1ccc(C)cc1 (centres undefined)	none
O=C(CCNc1ccc(F)cc1)c1ccco1	CYP2C19 inhib 65
O=C(CN1CCC(C(O)(c2ccccc2)c2ccccc2)CC1)Nc1cc(Cl)ccc1Cl	CYP2C9 inh 65
C=CCn1c(=S)[nH]c2ccc(Br)cc2c1=O	CYP2C19 inhib 62
COc1ccc(C2N3CC4(C)CN2CC(C)(C3)C4O)cc1 (centres undefined)	none
COc1ccc(C2C(C#N)=C(SCC(=O)Nc3ccc(C)cc3)NC3=C2C(=O)CC(C)(C)C3)cc1 (centres undefined)	none
CCOc1ccc(S(=O)(=O)NCc2ccc(F)cc2)c2cccnc12	CYP2C19 inhib 51
O=C(Nc1ccc2nn(-c3ccccc3)nc2c1)c1cccs1	none
CC1(C)Cc2ccccc2-c2nc(NCCO)n(-c3ccccc3)c(=O)c21	CYP2C19 inhib 61 (no result: sEH inhibitor, sEH act)
CCc1c(C)nc2cc(-c3cc(OC)cc(OC)c3)nn2c1N1CCCC1	none
O=C(Nc1cccc(C(F)(F)F)c1)c1n[nH]c(Cn2cncn2)n1	CYP2C9 inh 51.4
CCCC(CCC)C(=O)Nc1cccc(C(=O)O)c1	none
CCOC(=O)CSc1nc2ccccc2c(=O)n1CCCCCC(=O)NCc1ccco1	CYP2C19 inhib 60, CYP2C9 inh 97
Cc1ccc(N(CN2C(=O)NC(C)(C)C2=O)CN2C(=O)NC(C)(C)C2=O)cc1	CYP2C19 inhib 51 (no result: sEH inhibitor, sEH act)
Cc1ccc(C)c(C(=O)Cn2ncc(Cl)c(Cl)c2=O)c1	CYP2C9 activ 2.1
COc1ccc(NC(=S)N/N=C2/CCCc3c(C)cc(C)cc32)cc1	none
CCC(=O)N1CCCc2cc(S(=O)(=O)N3CCN(c4ccccn4)CC3)ccc21	CYP2C19 inhib 50.1, CYP2C9 inh 79.7 (no result: sEH inhibitor, sEH act)
CCOC(=O)c1ccc(OCc2nc(-c3cccs3)no2)cc1	CYP2C9 inh 67
CSc1ccc(NC(=O)N2CCN(c3nc4ccccc4s3)CC2)cc1	none
CC(C)(C)c1ccc(OCC(=O)NCc2ccco2)cc1	none
COc1ccc(CNc2nc3ccccc3n2Cc2ccccc2)cc1OC	CYP2C19 inhib 53, CYP2C9 inh 66
COC(=O)CN(c1nc(C)c(Br)c(OC)n1)S(=O)(=O)c1ccc(C)cc1	CYP2C19 inhib 90, CYP2C9 inh 89
Cc1cccc(OCc2nnc(SCC(=O)N(C(C)C)C(C)C)n2Cc2ccco2)c1C	CYP2C19 inhib 54
CC1(C)Cc2c(sc3nc(SCC(=O)NCc4ccco4)n(-c4ccccc4)c(=O)c23)CS1	CYP2C9 inh 54
CC(C)N=C(Nc1ccccc1)c1cccnc1	none
N/C(=N\OC(=O)Nc1ccc(Cl)cc1)c1ncc(C(F)(F)F)cc1Cl	none
CCc1ccccc1N(CC(=O)O)S(C)(=O)=O	none
CCOc1ccc2[nH]c(=O)c(CN(Cc3cccnc3)C(=O)Nc3ccccc3OC)cc2c1	CYP2C19 inhib 54
CCC(=O)N(Cc1ccco1)c1nc(-c2cc(OC)ccc2OC)cs1	none (no result: CYP2C19 inhib, CYP2C9 activ, CYP2C9 inh, CYP2C19 act)
COc1cc(S(=O)(=O)N2CCN(Cc3ccccc3)CC2)ccc1Br	none
CC(C)(C(=O)c1ccccc1)/[N+]([O-])=C/c1ccccc1F	none (no result: CYP2C19 inhib, CYP2C9 activ, CYP2C9 inh, CYP2C19 act)
CCN(CC)c1ccc(NC(=O)COC(=O)C23CCC(=O)N2c2ccccc2S3)cc1 (centres undefined)	none
COc1ccc(CCNC(=O)CSc2nc3ccccc3o2)cc1OC	CYP2C19 inhib 80, CYP2C9 inh 88
Cc1cccc(-n2c(Cn3nc(C)c([N+](=O)[O-])c3C)n[nH]c2=S)c1	none
C=CCNc1nc(SC)nc2ccsc12	CYP2C9 activ 2.3
O=C1CC(c2ccco2)Cc2nc(NCC3CCCO3)ncc21 (centres undefined)	none
O=C(Cc1ccc(F)cc1)Nc1c2c(nn1-c1cccc(Cl)c1)CS(=O)C2 (centres undefined)	CYP2C19 inhib 100
CCCc1cn(S(=O)(=O)c2ccc(OC)cc2OC)nc1N	none
CCN(Cc1ccccc1)C(=O)CCc1nc(-c2ccc(C)cc2)no1	CYP2C19 inhib 81.4, CYP2C9 inh 88.5
CN(C1=NC(=O)C(CC(=O)Nc2ccc(Br)cc2)S1)c1ccc(O)cc1 (centres undefined)	CYP2C9 inh 62.1
CCOC(=O)Cn1cnc2c(C#N)c3n(c2c1=O)CCCCC3	none (no result: sEH inhibitor, sEH act)
Cc1c(S(=O)(=O)Nc2cccc(Cl)c2)c(=O)n(C)c(=O)n1C	CYP2C19 inhib 51
Cc1cc2cc(CNC(=O)c3cc4ccccc4o3)ccc2n1C	none (no result: sEH inhibitor, sEH act)
CN(C)S(=O)(=O)Nc1ccc2c(c1)OCO2	CYP2C19 inhib 76 (no result: sEH inhibitor, sEH act)
Cc1ccccc1NS(=O)(=O)c1ccc(OCC(=O)NCc2ccco2)cc1	CYP2C9 inh 61.2
CCOCC(O)CS(=O)Cc1ccccc1 (centres undefined)	none
O=C(OCC#CCSc1nnc(-c2ccccc2)o1)c1ccco1	CYP2C19 inhib 88, CYP2C9 inh 58 (no result: sEH inhibitor, sEH act)
Cc1ccc(S(=O)(=O)n2nc(OC(=O)c3c(-c4ccccc4Cl)noc3C)cc2N)cc1	CYP2C9 inh 93
Cc1ccc(C)c(CSc2nnc(CCN)o2)c1	CYP2C19 inhib 90, CYP2C9 inh 74
O=C(c1cc(-c2ccco2)on1)N1CCCc2ccccc21	CYP2C9 activ 2.5 (no result: sEH inhibitor, sEH act)
Cc1noc(/C=C/c2ccc(-c3ccccc3Cl)o2)c1[N+](=O)[O-]	none
CCC(=O)N1CCc2cc(S(=O)(=O)N3CCN(C(=O)c4ccco4)CC3)ccc21	none
COc1ccc(S(=O)(=O)C(C#N)c2nc3ccccc3nc2N2CCC(C)CC2)cc1 (centres undefined)	none (no result: sEH inhibitor, sEH act)
COc1ccc(S(=O)(=O)N(C)CC(=O)N2CCN(c3ccc(F)cc3)CC2)cc1OC	none
COC(=O)C1=C(N)Oc2cc(C)n(Cc3cccnc3)c(=O)c2C1c1cc(OC)ccc1OC (centres undefined)	none
CCCN(CCC)S(=O)(=O)c1ccc(C(=O)N2CCC(=O)c3ccccc32)cc1	none
O=C(NN=C1CCCC1)C(=O)Nc1cccc(C(F)(F)F)c1	none
COCC(C)n1c(SCC(=O)NC(=O)Nc2ccc3c(c2)OCCO3)nc2ccccc2c1=O (centres undefined)	CYP2C19 inhib 52.1, CYP2C9 inh 78.0
Cc1c(C(=O)Oc2cccc3ccccc23)cnn1-c1ccccc1	CYP2C19 inhib 67
Cc1nc2c(c(=O)n1CCC1=CCCCC1)c1nc3ccccc3nc1n2/N=C/c1ccco1	CYP2C9 inh 71
C/C(=N\NC(=O)CSCc1ccc(Cl)cc1)c1ccc2c(c1)OCCO2	CYP2C19 inhib 84.1, CYP2C9 inh 64.4
COC(=O)c1ccc(CSc2nnnn2Cc2ccccc2)cc1	CYP2C9 inh 78.2
CC(C)(C)NC(=O)C(c1ccco1)N(Cc1ccc(F)cc1)C(=O)c1snc(C(N)=O)c1N (centres undefined)	CYP2C19 inhib 66, CYP2C9 inh 56 (no result: sEH inhibitor, sEH act)
COC(=O)Nc1c(C)nn(Cc2ccccc2C)c1C	CYP2C19 inhib 58
CC1(C)NC(=O)N(CCSc2ccc(Cl)cc2)C1=O	CYP2C19 inhib 93, CYP2C9 inh 50
CCOC(=O)c1cccc(NC(=O)c2cccnc2)c1	none (no result: sEH inhibitor, sEH act)
